E coli growth-1 – bacterial growth inhibition, counter-screen for AddAB inhibitors; inhibition, % at 11.9 µM; E. coli V3065 growth, OD600 absorbance, 18 h; actives 0.27% (n = 330,000);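 active = inhibition above the campaign's mean inhibition across all tested compounds plus 3 SD, cut at about 9.9% in these data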;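 also: uninfected addAB+ strain grown without phage in ampicillin broth; 0% = DMSO wells and 100% = ciprofloxacin 0.95 µg/ml wells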
AddAB inh – less growth of phage-infected E. coli with AddAB. actives 0.29% (n = 330,000). E. coli expressing H. pylori AddAB, absorbance growth. inhibition, % at 11.9 µM; in the data active = inhibition above about 12%;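 also: 0% = vehicle wells of infected cells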
E coli growth-2 – blocks Escherichia coli growth | AID 1053175 | actives 0.21% (n = 330,000) | OD600, 23 h; hits give low values | OD600 absorbance (test concentration not listed);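 active = OD600 absorbance below the run mean of sample wells minus 3.6 SD, in any replicate, cut at about 0.56 in these data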
phage Ecoli inh – E. coli growth loss with phage present | growth absorbance | inhibition, % at 11.9 µM | actives 0.26% (n = 360,000); in the data active = inhibition above about 11%
Tat export inh – blocks Tat-dependent protein export in E. coli | E. coli MC4100 TorA-mCherry Tat export, fluorescence | inhibition, % at 10 µM | actives 0.036% (n = 340,000) | AID 488895;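 active = mean replicate inhibition at least 50% and at least half of replicates individually reaching 50%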;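 also: exported cargo escapes ClpAP degradation while cytoplasmic cargo is degraded and loses fluorescence; 0% = median of neutral control wells and 100% = median of NaSCN control wells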
AddAB conf – growth loss of T4-infected E. coli expressing H. pylori AddAB, confirmed; shares compounds with AddAB inh; E. coli V3065 expressing H. pylori AddAB, T4 phage, OD; T4 phage with gene 2 nonsense mutations; inhibition, % at 11.9 µM; actives 64% (n = 880);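 active = mean inhibition above a set limit taken from the earlier primary screen, cut at about 13% in these data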;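 also: higher means less bacterial growth since AddAB block lets phage replicate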
RecBCD counter – counter-screen: growth loss of RecBCD+ E. coli with mutant T4 phage | E. coli V66 + mutant T4 phage, OD growth | actives 73% (n = 880) | shares compounds with AddAB inh | inhibition, % at 11.9 µM;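 active = mean inhibition above the mean of solvent-only control wells plus 3 SD, cut at about 4% in these data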;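 also: optical density read after an 18 h incubation at 37 °C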
Bact viability – counter-screen for AddAB inhibitors: inhibitors of bacterial viability; shares compounds with AddAB inh; absorbance (AddAB counterscreen); inhibition, % at 11.9 µM; actives 35% (n = 880); AID 488956; in the data active = inhibition above about 25%
Numbers without * were called inactive; / = no result shown. Sampled rows, rich in hits. Any-hit rate of the full collection: about 0.5%.

SMILES	E coli growth-1	AddAB inh	E coli growth-2	phage Ecoli inh	Tat export inh	AddAB conf	RecBCD counter	Bact viability
O=Nc1ccc(O)c2ncccc12	12*	12*	0.4*	2	5	98*	3	17
CC(NCc1cccnc1)=C(C#N)C(=O)NCc1ccccc1	/	/	0.71	/	/	/	/	/
Cn1cnc(Sc2ncnc3nc[nH]c23)c1[N+](=O)[O-]	17*	26*	/	11	6	53*	10*	33*
COc1ccc(N2C(=O)C3CCCN3C2c2cccc(OC)c2OC)cc1 (stereo not drawn)	4	14*	0.69	1	-13	1	1	-2
CCn1nnnc1SCC(=O)NCc1ccc2c(c1)OCO2	13*	21*	0.77	1	-1	-5	-2	-5
COC(=O)C1=C(C)N(Cc2ccccc2)C(=NCc2ccccc2)NC1c1cccc(F)c1 (stereo not drawn)	/	/	0.64	/	/	/	/	/
CCn1cc(C(=O)OCc2ccccc2)c(=O)c2ccc(C)nc21	-1	3	0.61	-1	0	/	/	/
N/C(=N/OC(=O)c1ccc(Cl)cc1)c1ncc([N+](=O)[O-])s1	6	19*	/	6	-10	43*	1	1
CC1C(=O)N2CCCc3cc(S(=O)(=O)N(C)c4ccccc4)cc1c32 (stereo not drawn)	23*	44*	0.66	-2	-1	1	-2	0
Cc1c(Br)c([N+](=O)[O-])nn1C(C)C(=O)NCc1ccco1 (stereo not drawn)	6	17*	0.64	2	8	17*	3	12
CCC(C)Cc1cn(C(CCCCN)C(=O)NCCCCCCCCCCC(=O)N2CCNCC2)nn1 (stereo not drawn)	/	/	0.64	/	/	/	/	/
Nc1nn2c(-c3ccccc3)cc(=O)[nH]c2c1N=Nc1ccc(O)cc1	10*	19*	0.73	6	-1	27*	0	6
CCCC(=O)NC(c1ccccc1Cl)c1ccc2cccnc2c1O (stereo not drawn)	35*	34*	/	26*	2	29*	27*	26*
CCc1cccc(NC(=O)CCCSc2nc3ccccc3[nH]2)c1	6	12*	0.65	5	-18	3	3	1
CCCSc1ccc(C2N[C@@](Cc3ccccc3)(C(=O)OC)C3C(=O)N(C)C(=O)C23)cc1 (stereo partly drawn)	/	/	0.66	/	/	/	/	/
NC(=NOC(=O)c1ccccc1Cl)c1cccnc1	/	/	0.68	/	/	/	/	/
CC(C)(C)/C(O)=C(/C#N)c1nc2ccccc2[nH]1	0	-2	/	-3	7	/	/	/
CCCC(=O)NC(Nc1ccc(S(=O)(=O)Nc2cc(C)on2)cc1)(C(F)(F)F)C(F)(F)F	8	16*	0.72	3	-3	-1	2	1
CC(O)Cc1cn(C(CCCCNC(=O)OC(C)(C)C)C(=O)N2CCN(C(=O)OC(C)(C)C)CC2)nn1 (stereo not drawn)	/	/	0.68	/	/	/	/	/
Cc1ccccc1Nc1nc(NCc2ccco2)c2ccccc2n1	7	3	0.49*	-1	-10	/	/	/
Cc1cccc(NC(=O)NC(C)C(c2cccs2)N2CCOCC2)c1 (stereo not drawn)	99*	100*	0.73	4	-10	-1	2	3
O=C(CSc1ccsc1[N+](=O)[O-])NCc1ccco1	21*	30*	0.68	8	-8	52*	5.0*	26*
O=C(NCCCn1ccnc1)c1ccc(Cl)c(Cl)c1	1	1	0.6	1	3	/	/	/
NC(=O)C1=CC(C2CCCCC2)CC(OCCCCO)O1 (stereo not drawn)	/	/	0.63	/	/	/	/	/
CCN(C(=O)C1CCN(c2nc(-c3ccc(OC)cc3)no2)CC1)c1ccccc1	-1	2	0.72	3	10	/	/	/
SMILES	E coli growth-1	AddAB inh	E coli growth-2	phage Ecoli inh	Tat export inh	AddAB conf	RecBCD counter	Bact viability
C[C@@]12C(=O)N(Cc3ccccc3)CC(=O)N1C1c3cc(Cl)ccc3OCC1C2c1ccccc1 (stereo partly drawn)	/	/	0.72	/	/	/	/	/
CC1CC(O)c2cc(Cl)ccc2N1 (stereo not drawn)	/	/	0.68	/	/	/	/	/
CCCCCOc1ccc(Br)cc1CSC(=N)N	/	/	0.48*	7	-8	/	/	/
CCCNC(=O)c1ccc2c(=O)c(O)c(-c3ccc(OC)cc3)[nH]c2c1	16*	18*	0.73	/	-4	11	13*	14
C(=Cc1ccccc1)CN1CCN(C(c2ccccc2)c2ccccc2)CC1	/	/	0.68	/	/	/	/	/
Cc1ccc(S(=O)(=O)N2C(c3ccc(C(C)C)cc3)CC=C(C(=O)O)C2c2ccccc2F)cc1 (stereo not drawn)	/	/	0.69	/	/	/	/	/
O=C(Nc1ccccc1Cl)c1ccc([N+](=O)[O-])o1	24*	31*	0.57	9	-17	92*	10*	29*
O=C(COc1ccccc1)NCC(c1ccco1)N1CCCCC1 (stereo not drawn)	98*	98*	0.6	2	1	3	3	0
CC(=O)c1cccc(NC(=O)CCNS(=O)(=O)c2cccc3nonc23)c1	7	13*	0.68	5	-17	6	4.5*	5
CSc1nnc2n(-c3ccc(C)cc3)c(=O)c3c4c(sc3n12)COC(C(C)C)C4 (stereo not drawn)	8	15*	0.73	1	0	-6	-1	-5
CC(C)(C)C(=O)OCOC(=O)C1N2C(=O)C(N=CN3CCCCCC3)C2SC1(C)C (stereo not drawn)	/	/	0.65	/	/	/	/	/
CC(=O)Oc1ccc(C#CC=C2c3ccccc3C(=O)N2c2ccccc2)cc1	/	/	0.74	/	/	/	/	/
CCCCOCC(O)CCc1n[nH]c(=S)n1-c1ccccc1 (stereo not drawn)	27*	84*	0.64	3	0	2	1	-1
Cc1cccc(NC(=O)NNC(=O)c2ccc3ccccc3c2O)c1	/	/	0.7	11	-6	/	/	/
COc1c(O)c(O)c2oc(-c3ccccc3)cc(=O)c2c1OC	7	16*	0.69	10	0	14*	9.2*	15
COc1ccc(C2CC(=O)C=C(c3cccc(C(C)C)c3)C2)cc1OC (stereo not drawn)	/	/	0.65	/	/	/	/	/
O=C(Nc1ccc([N+](=O)[O-])cc1)Nc1ccc(OC(F)F)c(Cl)c1	15*	15*	0.29*	13*	-8	15*	17*	11
Oc1ccc(Cl)cc1CNCc1ccc(Cl)cc1	0	4	0.61	5	-3	/	/	/
CCOC(=O)C1C2COc3ccc(OC)cc3C2N2C(=O)CN(Cc3ccc(C)cc3)C(=O)[C@@]12C (stereo partly drawn)	/	/	0.66	/	/	/	/	/

Bioassay records as filed in PubChem.
